Hits are enriched below; roughly 1.4% of the tested compounds scored in any of these assays.
AmpC inh detg: AmpC beta-lactamase inhibition with detergent present; P00811; AmpC hydrolysis of nitrocefin, absorbance 480 nm, 0.01% Triton; Potency, µM (highest dose often 114 µM), most hits filed as inhibitors; actives 0.041% (n = 370,000); AID 485294; further: nearly all actives have a fitted effect of over 25% in size
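20 mM phosphate pH 7.0 + 0.01% (detergent screen) or 0.0001% Triton X-100; 5.3 nM AmpC reagent; cpd preinc 15 min RT; nitrocefin (800 uM stock) to start; A480 q20 s × 4 min; Activity was normalised to no-enzyme and no-compound control wells.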
Giardia FBPA inh-1: inhibitors of Giardia lamblia fructose-1,6-bisphosphate aldolase; purified Giardia FBPA; Potency, µM (top dose mostly 59.6 µM), actives largely listed as inhibitors; actives 0.71% (n = 290,000); further: nearly all actives have a fitted effect of over 55% in size
Target sequence (A8B2U2 whole entry, looked up): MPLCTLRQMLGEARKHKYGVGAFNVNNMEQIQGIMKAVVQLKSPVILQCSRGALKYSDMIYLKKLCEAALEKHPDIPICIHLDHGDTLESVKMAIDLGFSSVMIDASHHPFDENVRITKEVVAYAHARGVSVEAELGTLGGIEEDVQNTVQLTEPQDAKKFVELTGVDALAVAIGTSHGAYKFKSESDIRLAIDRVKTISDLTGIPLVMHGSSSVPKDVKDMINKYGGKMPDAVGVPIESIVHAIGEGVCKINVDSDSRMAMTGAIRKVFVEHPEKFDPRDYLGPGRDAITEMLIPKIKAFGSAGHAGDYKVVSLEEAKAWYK
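40 nM FBPA preincubated 10 min at RT with compound (up to 57.5 uM final), then substrate plus GAPDH/TPI/NAD/arsenate coupling and diaphorase/resazurin added. Fluorescence read after 20 min at RT, 525/598 nm.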
NS1 function inh: blocks influenza NS1 protein function; AID 2326; actives 0.4% (n = 270,000); Potency, µM (top dose mostly 46.1 µM); calls by dose curve; further: actives are rising curves; nearly all actives have a fitted effect of over 50% in size
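OD600 was taken as the measure of yeast growth restored by compound in an NS1-expressing S. cerevisiae strain. Cells had been washed out of glucose medium and diluted 1:100 into galactose -URA medium, pH 6.0.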
AmpC inh no detg: AmpC beta-lactamase inhibition without detergent; AID 485341; P00811; actives 0.52% (n = 330,000); AmpC nitrocefin hydrolysis, absorbance 480 nm, 0.0001% Triton; Potency, µM (series often up to 57.1 µM), actives largely listed as inhibitors; further: nearly all actives have a fitted effect of over 20% in size
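AmpC (5.3 nM in the dispensed reagent) in 20 mM phosphate pH 7.0 with 0.01% (detergent screen) or 0.0001% Triton X-100 was preincubated with compounds for 15 min at room temperature. Nitrocefin was then added from an 800 uM solution, and hydrolysis was followed at 480 nm.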
SARS PLpro yeast: SARS-CoV PLP inhibition in yeast. S. cerevisiae expressing SARS-CoV PLpro, growth rescue. Potency, µM (titrated, usually from 32.9 µM), hits mostly activators. actives 0.19% (n = 330,000). AID 485353; calls by dose curve; further: nearly all actives have a fitted effect of over 55% in size
Giardia growth: inhibitors of Giardia lamblia growth; shares compounds with Giardia FBPA inh-1; Giardia lamblia trophozoite growth inhibition; Potency, µM (titrated, usually from 57.5 µM), hits mostly inhibitors; actives 5% (n = 1,500);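 further: trophozoites exposed to compound for 48 h at 37 °C; nearly all actives have a fitted effect of over 70% in size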
Mammal cell tox: mammalian cytotoxicity of Giardia aldolase inhibitor hits; shares compounds with Giardia FBPA inh-1; mammalian cell viability counter-screen, qHTS; Potency, µM (titrated, usually from 57.5 µM), actives largely listed as inhibitors; actives 4% (n = 1,500); AID 2786;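 further: Chinese hamster ovary cells used as mammalian cytotoxicity surrogate; viability measured as cellular ATP by luminescence; compound exposure lasted 48 h before reading; nearly all actives have a fitted effect of over 60% in size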
Giardia FBPA inh-2: confirmation of Giardia fructose-bisphosphate aldolase inhibitors | shares compounds with Giardia FBPA inh-1 | actives 5% (n = 1,500) | purified Giardia aldolase enzyme activity, qHTS | Potency, µM (doses to about 57.5 µM), usual class: inhibitors; further: nearly all actives have a fitted effect of over 45% in size
Rabbit FBPA inh: selectivity test for Giardia aldolase inhibitors: rabbit aldolase; Potency, µM (titrated, usually from 57.5 µM), most hits filed as inhibitors; actives 4% (n = 1,500); Rabbit muscle FBPA enzyme inhibition, selectivity counter-screen; shares compounds with Giardia FBPA inh-1; further: nearly all actives have a fitted effect of over 60% in size
GAPDH coupling: GAPDH inhibition flagged for Giardia aldolase hits; shares compounds with Giardia FBPA inh-1; GAPDH coupling enzyme counterscreen, biochemical, qHTS; Potency, µM (highest dose often 57.5 µM), actives largely listed as inhibitors; actives 6% (n = 1,500); further: nearly all actives have a fitted effect of over 55% in size
Hits are given with their value; – = inactive; ? = inconclusive; · = no result shown; [ ] = remark or other dose. Unless noted, the call rests on the fitted dose curve; in most records, active means well fitted curve in the direction sought with a large enough effect; inconclusive means small, poorly fitted or top-dose-only effect, or another doubt; inactive means no such curve, though single readings can be large; an effect the other way counts as inactive or inconclusive.

SMILES	AmpC inh detg	Giardia FBPA inh-1	NS1 function inh	AmpC inh no detg	SARS PLpro yeast	Giardia growth	Mammal cell tox	Giardia FBPA inh-2	Rabbit FBPA inh	GAPDH coupling
O=S(=O)(c1ccccc1F)N1CCC(Oc2ccc(-n3cnnn3)cc2)CC1	–	·	–	–	–	·	·	·	·	·
Nn1c(C2COc3ccccc3O2)n[nH]c1=S (stereo not given)	–	6.3µM	–	–	–	–	–	?	?	?
Cc1cccc(NC(=O)CSc2nnc(-c3ccncc3)n2C)c1	–	–	–	–	–	·	·	·	·	·
CCN(CCCNC(=O)c1nn(-c2ccc(OC)c(Cl)c2)c(=O)c2c1c1ccccc1n2C)c1ccccc1	–	·	·	·	·	·	·	·	·	·
CC1CCN(C(=O)CCN2C(=O)/C(=C/c3cccs3)SC2=S)CC1	–	–	–	–	–	·	·	·	·	·
O=C(N/N=C/c1ccccn1)c1cccc([N+](=O)[O-])c1	–	15.8µM	–	–	–	–	?	–	–	–
COc1ccc(CN2CCN(Cc3ccco3)CC2)cc1OC	–	12.6µM	–	–	?	–[10.4 µM]	–	–	–	–
Cc1nnc(NC(=O)c2ccc(S(=O)(=O)N3CCc4ccccc4C3)cc2)o1	?	18µM	·	–	–	?	–	–	–	–
C/C(=N\NC(=O)Cc1csc(N2CCOCC2)n1)c1ccccc1	–	–	–	–	?	·	·	·	·	·
CN(C)S(=O)(=O)c1ccc(C(=O)Nc2nnc(-c3ccco3)o2)cc1	–	6.3µM	·	–	–	–	–	–	–	–
COCc1nnc(NC(=O)c2ccc(S(=O)(=O)N3CCOCC3)cc2)o1	–	22µM	–	–	–	?	–	–	–	–
Cc1cc(C)c(NC(=S)NCCCSC2CCCCC2)c(C)c1	–	16µM	·	–	–	?	–	–	–	–
Nc1nc(=S)c2ncn(C3CCCC3)c2[nH]1	–	7.06µM	–	–	–	–	–	–	–	–
CC1CCN(S(=O)(=O)c2nnc(NC(=O)c3cccc([N+](=O)[O-])c3)s2)CC1	–	14µM	–	–	–	–[10.4 µM]	–	16µM	25µM	16µM
O=C(N/N=C/c1c(O)n(-c2ccccc2)c(=O)[nH]c1=O)c1ccncc1	–	–	–	–	–	·	·	·	·	·
CCOc1cc(C=O)cc(N=Nc2cccc([N+](=O)[O-])c2)c1O	–	13µM	–	–	–	?	–	–	–	–
CC(C)(C)OC(=O)NNC(=O)NC12CC3CC(CC(C3)C1)C2	–	–	·	–	–	·	·	·	·	·
O=C(NNC(=O)c1ccccc1[N+](=O)[O-])c1ccccn1	–	16µM	–	–	–	–[10.4 µM]	–	–	–	–
Cc1ccc(NC(=O)c2nc[nH]c2C(=O)NCCCCNC(=O)c2[nH]cnc2C(=O)Nc2ccc(C)cc2)cc1	·	·	·	–	–	·	·	·	·	·
CN(CC(=O)Nc1ccccc1Br)C(=O)CCc1ccccc1	?	–	–	–	–	·	·	·	·	·
N#Cc1ccccc1NC(=S)NC(=O)c1cccnc1	–	14µM	–	–	–	–	–	–	–	–
CCCCCN(C(=O)NC(=O)Nc1ccc(C)cc1C)S(C)(=O)=O	–	–	·	–	–	·	·	·	·	·
CC(Oc1ccc(Cl)cc1Cl)C(=O)Nn1cnnc1 (stereo not given)	–	–	–	–	–	·	·	·	·	·
Cc1[nH]c(=S)c(C#N)c(-c2ccco2)c1C(=O)N(C)C	–	20µM	·	–	–	?	–	–	–	–
CCOC(=O)c1c(NC(=O)CN(C)C2CCN(C)CC2)sc(C(=O)Nc2ccccc2)c1C	–	19.9µM	·	–	–	?	–	–	–	–
Cc1ccc(NC(=S)N2CCOCC2)cc1	–	–	–	–	–	·	·	·	·	·
CC(C)(C)c1ccc(CSc2nnc(-c3ccccc3NC(=O)c3ccccc3)o2)cc1	–	–	–	–	–	·	·	·	·	·
Cc1ccc(NC(=O)CSc2n[nH]c(-c3ccccn3)n2)cc1	–	–	–	–	–	·	·	·	·	·

Screening results as filed in PubChem.
